Source: PubChem BioAssay (NCI)
Several values for one entry are separate records, joined by “and”; a condition that tells them apart may be missing. Identical values can stand only once. This is part of a sample that, as a whole, favours compounds with a hit. Of some 83,000 tested, about 20% had one in any assay.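 48-hour exposure, single concentration, 96-well plates; percent growth endpoint where 0 means no net growth. Active: below 10.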 Activity calls are given as the source filed them.

tested on: MDA-MB-468 breast; test: NCI-60 one-dose screen, 48 h (100 = growth as untreated, 0 = no growth, -100 = all killed); details: 10 µM unless noted

SMILES | growth
N=c1ccccn1CCO | 113% (inactive)
CN(C)C(=O)c1cc2cnc(Nc3ccc(-c4csc5c(=S)cc(N6CCOCC6)oc45)cc3)nc2n1C1CCCC1 | 1.46% (active)
C[C@@H]1N=C(c2ccc(Br)cc2)Nc2nc3ccccn3c2C1=O | -0.502% (active)
Brc1ccc(-c2nnc3c4[nH]ccc4ncn23)cc1 | 104% (inactive)
Cc1ccc([C@@H]2C[C@H](O)Cc3ccccc3N2)s1 | 124% (inactive)
CN1CCN(CCCN2c3ccccc3Sc3ccc(Cl)cc32)CC1 | -0.133% (active) and 70.8% (inactive)
O=C1OC2(c3ccccc31)c1ccc(O)c(O)c1Oc1c2ccc(O)c1O | 96.8% (inactive) and 113% (inactive)
Cc1ccc(NC(=O)c2sc3nc(C)c(C(=O)c4ccccc4)cc3c2N)cc1 | 79% (inactive)
C#C[C@]1(O)CC[C@H]2[C@@H]3CC=C4c5nc(Nc6ccccn6)sc5CC[C@]4(C)[C@H]3CC[C@@]21C | 14.2% (inactive)
CCOC(=O)C#Cc1c(C(=O)OCC)nnn1[C@@H]1O[C@H](COC)[C@@H](OC)[C@H]1OC | -20.5% (active)
O=C(c1ccc(Cl)cc1)N1CCN(c2ccnc3cc(Cl)ccc23)CC1 | 72.7% (inactive)
COc1ccc(C(=O)c2cc3c(N)c(C(=O)Nc4cccc(OC)c4)sc3nc2C)cc1 | 4.38% (active)
C=C(C)[C@@H]1CC[C@]2(C(=O)NC3CCCCC3)CC[C@]3(C)[C@H](CC[C@@H]4[C@@]5(C)CC[C@H](N)C(C)(C)[C@@H]5CC[C@]43C)[C@@H]12 | 103% (inactive)
NC(N)=NS(=O)(=O)c1ccc(N=NC2C(=O)NN(c3ccccc3)C2=O)cc1 (centres undefined) | 96.6% (inactive)
Oc1ccccc1O | 91.1% (inactive)
CSc1nc(S(C)(=O)=O)nc2[nH]c(=O)[nH]c12 | 103% (inactive)
O=C(CN1CCN(c2ccccc2)CC1)N1CCN(c2nnc(-c3ccc(Cl)cc3)c(-c3ccc(Cl)cc3)n2)CC1 | 78.7% (inactive)
COc1ccc(NC2=NC(C)(CO)CS2)cc1 (centres undefined) | 108% (inactive)
CC(C)COC(=O)NC(C)(C)C | 96.5% (inactive)
Nc1ccn(C2OC(CO)C(O)C2F)c(=O)n1 (centres undefined) | 96.3% (inactive)
Cc1ccc2c3c(cccc13)-c1ccccc1C2=O | 97% (inactive)
C=CCOc1ccc2c(c1)CC[C@@H]1[C@@H]2CC[C@]2(C)C(=O)/C(=N/O)C[C@@H]12 | 60.8% (inactive)
COc1ccc2c(c1)[nH]c(=O)c1c3cc(OC)c(OC)cc3cn21 | 11.4% (inactive)
O=C(/C=C/c1ccc(Cl)cc1)c1ccc(O)c(CN2CCN(c3cc4c(cc3F)c(=O)c(C(=O)O)cn4C3CC3)CC2)c1 | 40.9% (inactive)
Nc1ccccc1SC(CC(=O)c1ccccc1)c1cccc([N+](=O)[O-])c1 (centres undefined) | 85.9% (inactive) and 77.9% (inactive)
CCc1cc(OC(=O)N2CCN(CCC(C)(COC(C)(C)C)COC(C)(C)C)CC2)ccc1Nc1cc(-c2ccc(-n3cccn3)cc2)[nH]n1 | 82.4% (inactive)
CC(C)c1ccc(NCc2cn(-c3ccc(C(=O)O)cc3)nc2-c2cc(C(F)(F)F)cc(C(F)(F)F)c2)cc1 | 102% (inactive)
O=c1c(Cc2ccc(F)cc2)cc(-c2ccccc2)nn1C/C(=N/O)c1ccccc1 | 41.2% (inactive)
Cc1ccc(/C=N/Nc2nc(Nc3ccccc3)nc(-n3nc(C)cc3C)n2)cc1 | 60.9% (inactive)
